Measured values: ChEMBL document CHEMBL3988442, “University of Dundee, Small-Polar-MMV Screening Library” (2021)
In all, about 48,000 compounds went through this assay and about 13,000 (27%) showed an effect of 50% or more. Some of the results follow.

tested on: Wolbachia pipientis; assay: Anti-Wolbachia Cell-Based Screen; format: functional; parameters: scale not given: in the data most compounds retested in dose-response had high values; settings: 5 µM

Row | SMILES | Percent Effect
1 | CC(C)CCN1CCCC(Cn2cc(CCO)nn2)C1 (stereo unspecified) | -4.048%
2 | CC1CN(C)c2ccccc2CN1C(=O)c1cc[nH]c(=O)c1 (stereo unspecified) | -17.5%
3 | O=S(=O)(Cc1cc(-c2ccccc2)no1)CC1CCCO1 (stereo unspecified) | 117.5%
4 | CCN(C(=O)c1nc2c(s1)CCCN2C)C(C)C | 108.3%
5 | CCOCCCNC(=O)NCc1c(C)nn(C)c1C | 102.2%
6 | COc1ccc(C(C#N)NC(=O)CC2=CCCCC2)c(OC)c1 (stereo unspecified) | -6.467%
7 | Cc1nc(C#N)c(N2CCC(c3nc(-c4ccc(F)cc4)no3)CC2)o1 | 10.17%
8 | C[C@H](N)C(=O)N1CCC(c2[nH]ncc2-c2ccccc2)CC1 | 108.2%
9 | Cc1ccc(C(=O)NCCS(=O)(=O)Cc2ccccc2)c(=O)[nH]1 | -6.765%
10 | CS(=O)(=O)N1CCC2(CCN(C(=O)c3cccs3)CC2)CC1 | 95.21%
11 | CCCS(=O)(=O)N1CCCC(c2nc(-c3ccccc3)c[nH]2)C1 (stereo unspecified) | 7.84%
12 | CS(=O)(=O)CC(=O)N1C[C@@H]2COC[C@]2(c2nnc(C3CC3)o2)C1 | -25.79%
13 | COc1ccc(F)cc1-c1nc2c([nH]1)c(C1CC1)nn2C | 5.431%
14 | CC(C)CN1CCS(=O)(=O)[C@@H]2CCN(S(=O)(=O)C3CC3)CC[C@@H]21.O=C(O)C(F)(F)F | 4.008%
15 | CCc1n[nH]c(SCC(=O)N2C[C@@H]3CC[C@H](C2)N(CC=C(C)C)C3)n1 | 12.53%
16 | OCc1cn([C@@H]2c3ccccc3C3(CCNCC3)[C@H]2O)nn1 | -1.268%
17 | CCOCC1CN(C(=O)c2cccs2)Cc2cnn(CC3CC3)c21 (stereo unspecified) | 108.8%
18 | F[C@@H]1CN(CC2CC2)C[C@@H]1OCc1nc2cnccc2[nH]1 | 0.2441%
19 | O=C(Cc1cccnc1)NC1CCCN(CCCc2ccccc2)C1 (stereo unspecified) | 124.1%
20 | Cc1nc2ccccn2c1CN(Cc1cccnc1)CC1CCCO1 (stereo unspecified) | -2.807%
21 | NC(=O)NC(CC(=O)NCCc1cccc(F)c1)c1ccccc1 (stereo unspecified) | -0.165%
22 | CN(CCO)Cc1nnc(C2CCN(C(=O)c3cccn3C)CC2)n1C | -1.148%

Row | SMILES | Percent Effect
23 | CN(CCOc1ccc(F)cc1)S(=O)(=O)N1CCOCC1 | -1.618%
24 | CC1(C)CN(CC(F)(F)F)CCN1CC(N)=O | 0.007489%
25 | CC(C(=O)N1CCC(c2[nH]ncc2-c2ccccc2)CC1)n1cncn1 (stereo unspecified) | 96.41%
26 | COCCN1CCC(c2ncc(C(=O)N3CCOCC3)c(C)n2)CC1 | 139.1%
27 | O=C1CCC[C@]2(CN(S(=O)(=O)C3CCCCC3)C[C@H]2c2cccnc2)N1 | 155.7%
28 | Cc1ccccc1N1CCN(C(=O)c2cscn2)C(C)C1 (stereo unspecified) | 6.365%
29 | O=C(NCC1CCCO1)c1nc2c(s1)CCCN2C(=O)C1CC1 (stereo unspecified) | 108.2%
30 | COc1ccc(C[C@H]2CN(C3CCOCC3)CC[C@@H]2OCC2CC2)cc1.O=C(O)C(F)(F)F | -34.49%
31 | COc1ccc(OCCN2CCOCS2(=O)=O)cc1 | -3.078%
32 | CCn1c(CN2CCC(O)(C(=O)OC)CC2)nc2c(F)cccc21 | -8.235%
33 | CCC(CC)N(C)S(=O)(=O)c1ccc(CCNC(C)=O)s1 | -16.74%
34 | Cc1nc(C)n(C2CCCN(C(=O)c3cn4cccnc4n3)C2)n1 (stereo unspecified) | 114.3%
35 | O=S1(=O)c2cccnc2OC(Cc2ccccc2)CN1CC1CC1 (stereo unspecified) | 92.92%
36 | CCCS(=O)(=O)NCC1OCCc2cn(CC3CCOCC3)nc21 (stereo unspecified) | -15.6%
37 | Cc1ccccc1C(=O)CN1C(=O)c2ccccc2CS1(=O)=O | -19.77%
38 | Cn1cc(CCN2CCOC(CNc3cccnn3)C2)cn1 (stereo unspecified) | 102.6%
39 | Cc1csc(N2CCN(C(=O)CCc3ccccn3)CC2)n1 | 1.737%
40 | CN(C)S(=O)(=O)N1CCC(Cn2cccn2)CC1 | 2.027%
41 | CNC(=O)N1CCC(=Cc2ccccc2)CC1 | -5.2%
42 | O=C(c1ccc(-n2ccnn2)cc1)N(CC1CC1)c1cccnc1 | -13.01%
43 | O=C(c1nc2c(s1)CCCN2C(=O)C1CC1)N1CCOCC1 | 0.08995%
44 | CC(C)CN1CC(c2nc(-c3cccc(F)c3)c[nH]2)CC1=O (stereo unspecified) | -7.334%

Row | SMILES | Percent Effect
45 | CCC(=O)N1CCCN(c2cncc(-n3nc(C)cc3C)n2)CC1 | -2.482%
46 | COc1ncccc1NC(=O)NCC1CC1 | 5.858%
47 | CCC(CC)(CNC(C)=O)NC(C)c1ccccc1 (stereo unspecified) | 1.082%
48 | CSc1[nH]nc(NC(=O)c2ccccc2)c1C#N | 100.8%
49 | Cc1noc(C)c1CCc1nc(C2CCOC2)no1 (stereo unspecified) | 100.6%
50 | CN(Cc1ccsc1)C(=O)Nc1cccnc1N1CCCC1 | 3.447%
51 | COCCOc1ccc(NC(=O)N(C)Cc2ccsc2)cn1 | -6.376%
52 | COCC(=O)NCc1cccc(Br)c1 | -15.74%
53 | COc1ccc(CNC(=O)NC2CCC(O)CC2)c(C(F)(F)F)c1 (stereo unspecified) | 20.35%
54 | CN1CC2(COCCN(C(=O)c3ccco3)C2)OCC1=O (stereo unspecified) | -13.58%
55 | Cc1cc(C(=O)N2CCO[C@H]3[C@H](OCCN(C)C)CC[C@@H]32)c(C)[nH]1.O=C(O)C(F)(F)F | 104.2%
56 | Cc1ccc2c(c1)C1(CC2)CCN(c2nncs2)CC1 | -2.782%
57 | Cc1n[nH]c(C)c1-c1c(C#N)c(N)nc2c1CCc1[nH]ccc1-2 | 9.181%
58 | CC(c1nc(C(C)(C)C)no1)N1CCC(N2CCCC2)CC1 (stereo unspecified) | -1.947%
59 | CC(=O)N1CC[C@H]2OCC[C@@H](C(=O)N3CCCCO3)[C@@H]2C1 | 7.512%
60 | COc1ccc(Br)c(C(=O)NCC2CCN(C(=O)c3ccoc3)CC2)c1 | -6.269%
61 | CCOc1cccc2c1OCC(C(=O)NS(=O)(=O)c1ccc(C)s1)=C2 | -6.763%
62 | O=C(O)C(F)(F)F.O=C(O)C(F)(F)F.c1csc(CN2CCCC3(COCCN(Cc4c[nH]nn4)C3)C2)c1 (stereo unspecified) | -6.971%
63 | O=S(=O)(NCCc1nnc2ccccn12)c1cccnc1 | -2.198%
64 | CCC(CNC(=O)c1ccccn1)N1CCc2ccccc2C1 (stereo unspecified) | 2.728%
65 | Cc1ccc(CNC(=O)CN2CCCC(Cn3cncn3)C2)s1 (stereo unspecified) | 2.763%
66 | COc1cccc(CN2C[C@@H]3COC[C@]3(CNC(=O)C3CC3)C2)c1.O=C(O)C(F)(F)F | 100.6%
